Data reported in PubChem BioAssay (EPA / NIEHS).
Inconclusive results are not listed. Calls of active or inactive are those of the source. The calls were made as follows, unless noted: active = hit-call score of the fitted dose curve at least 0.9, where 1 is the maximum; inactive = score below 0.9.

Assays:
[1] = read-out: Pyruvate Dehydrogenase Kinase 4 (PDK4), PDK4 (gene 5166); assay: LTEA_HepaRG_PDK4: Life Technologies and Expression Analysis (LTEA) Assay for Pyruvate Dehydrogenase Kinase 4 (PDK4) using HepaRG (AID 2283525); settings: mRNA level, 48 h; actives raise or lower the signal
In short: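 Readout is qRT-PCR of PDK4 transcript, normalized to three housekeeping genes, with bidirectional fitting against 0.5% DMSO vehicle. Differentiated HepaRG cells were treated 48 h in serum-free induction medium, duplicate wells, eight-point half-log series topping at 100 uM.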

[2] = read-out: NAD(P)H dehydrogenase [quinone] 1 (NQO1), NQO1 (gene 1728); assay: LTEA_HepaRG_NQO1: Life Technologies and Expression Analysis (LTEA) Assay for NAD(P)H dehydrogenase [quinone] 1 (NQO1) using HepaRG (AID 2283526); settings: mRNA level, 48 h; actives raise or lower the signal
In short: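 Transcript induction or suppression is quantified by qRT-PCR in human HepaRG liver cells dosed for 48 hours. Eight half-log concentrations topping at 100 uM are used, with 0.5% DMSO as vehicle and baseline.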

[3] = read-out: Nuclear factor erythroid 2-related factor 2 (Homo sapiens) (UniProt Q16236); assay: LTEA_HepaRG_NFE2L2: Life Technologies and Expression Analysis (LTEA) Assay for Nuclear factor erythroid 2-related factor 2 (NFE2L2) Transcription Factor using HepaRG (AID 2283527); settings: mRNA level, 48 h; actives raise or lower the signal;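 also: TaqMan qRT-PCR transcript level normalised to ACTB GAPDH and POLR2A housekeeping genes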
In short: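 NFE2L2 transcript level was read by qRT-PCR (housekeeping ACTB/GAPDH/POLR2A normalisation) after 48 h chemical treatment of HepaRG in serum-free induction medium. Duplicate 8-point half-log curves, top 100 uM, 0.5% DMSO vehicle; up- or down-regulation fitted against vehicle.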

[4] = read-out: succinate dehydrogenase complex iron sulfur subunit B (SDHB), SDHB (gene 6390); assay: LTEA_HepaRG_SDHB: Life Technologies and Expression Analysis (LTEA) Assay for succinate dehydrogenase complex iron sulfur subunit B (SDHB) using HepaRG (AID 2283528); settings: mRNA level, 48 h; actives raise or lower the signal
In short: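 HepaRG, 48 h exposure, 8-pt half-log series from 100 uM in 0.5% DMSO, duplicates. Readout: SDHB mRNA by Fluidigm qRT-PCR vs housekeeping genes; bidirectional fit relative to DMSO.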

[5] = read-out: Signal transducer and activator of transcription 3 (Homo sapiens) (UniProt P40763); assay: LTEA_HepaRG_STAT3: Life Technologies and Expression Analysis (LTEA) Assay for Signal transducer and activator of transcription (STAT3) using HepaRG (AID 2283529); settings: mRNA level, 48 h; actives raise or lower the signal
In short: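 STAT3 transcript quantified by qRT-PCR against three housekeeping genes (ACTB, GAPDH, POLR2A), fitted both directions relative to DMSO. HepaRG cultures exposed 48 h to eight half-log concentrations, top 100 uM, 0.5% DMSO, serum-free induction medium.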

[6] = read-out: solute carrier (SLCO1B1), SLCO1B1 (gene 10599); assay: LTEA_HepaRG_SLCO1B1: Life Technologies and Expression Analysis (LTEA) Assay for solute carrier (SLCO1B1) using HepaRG (AID 2283530); settings: mRNA level, 48 h; actives raise or lower the signal
In short: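 SLCO1B1 transcript levels were quantified by TaqMan qRT-PCR using three housekeeping genes for normalization. This followed 48 h chemical exposure (100 uM top, half-log, 8 points, 0.5% DMSO) of HepaRG liver cells, with gain or loss fitted relative to DMSO.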

[7] = read-out: Transforming Growth Factor (TGFA), TGFA (gene 7039); assay: LTEA_HepaRG_TGFA: Life Technologies and Expression Analysis (LTEA) Assay for Transforming Growth Factor (TGFA) using HepaRG (AID 2283532); settings: mRNA level, 48 h; actives raise or lower the signal
In short: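 TGFA transcript quantified by qRT-PCR (Fluidigm arrays) against three housekeeping genes, after 48 hours chemical treatment of HepaRG cells. Top concentration 100 uM with half-log dilutions, 8 points, duplicates, 0.5% DMSO.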

[8] = read-out: Transforming Growth Factor (TGFB1), TGFB1 (gene 7040); assay: LTEA_HepaRG_TGFB1: Life Technologies and Expression Analysis (LTEA) Assay for Transforming Growth Factor (TGFB1) Transporter using HepaRG (AID 2283533); settings: mRNA level, 48 h; actives raise or lower the signal
In short: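 TGFB1 transcript measured by qRT-PCR with normalisation to three housekeeping genes (ACTB, GAPDH, POLR2A); human HepaRG line treated in duplicate for 48 hr with an 8-point series topping at 100 uM, 0.5% DMSO vehicle, bidirectionally fitted.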

[9] = read-out: Thyroid Hormone Responsive (THRSP), THRSP (gene 7069); assay: LTEA_HepaRG_THRSP: Life Technologies and Expression Analysis (LTEA) Assay for Thyroid Hormone Responsive (THRSP) using HepaRG (AID 2283536); settings: mRNA level, 48 h; actives raise or lower the signal
In short: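 THRSP transcript quantified by Fluidigm qRT-PCR against three housekeeping genes after 48 h chemical exposure of HepaRG cells in serum-free induction medium; eight-point half-log series, top 100 uM, 0.5% DMSO vehicle, duplicate wells.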

[10] = read-out: Cellular tumor antigen p53 (Homo sapiens) (UniProt P04637); assay: LTEA_HepaRG_TP53: Life Technologies and Expression Analysis (LTEA) Assay for Tumor Protein P53 (TP53) using HepaRG (AID 2283537); settings: mRNA level, 48 h; actives raise or lower the signal
In short: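 HepaRG, 48 h exposure, top 100 uM, half-log 8-point, 0.5% DMSO vehicle, duplicates. Read: TP53 mRNA by TaqMan qRT-PCR, normalised to ACTB/GAPDH/POLR2A; bidirectional fit vs DMSO.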

[11] = read-out: UDP glucuronosyltransferase (UGT1A1), UGT1A1 (gene 54658); assay: LTEA_HepaRG_UGT1A1: Life Technologies and Expression Analysis (LTEA) Assay for UDP glucuronosyltransferase (UGT1A1) using HepaRG (AID 2283538); settings: mRNA level, 48 h; actives raise or lower the signal
In short: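 Cells are plated, cultured 48 h, switched to serum-free induction medium, then dosed 48 h at eight concentrations (max 100 uM, 0.5% DMSO). RNA is isolated and UGT1A1 expression measured by qRT-PCR; changes versus DMSO are fitted in both directions.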

[12] = read-out: UDP glucuronosyltransferase (UGT1A6), UGT1A6 (gene 54578); assay: LTEA_HepaRG_UGT1A6: Life Technologies and Expression Analysis (LTEA) Assay for UDP glucuronosyltransferase (UGT1A6) using HepaRG (AID 2283539); settings: mRNA level, 48 h; actives raise or lower the signal
In short: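 Expression was quantified by TaqMan qRT-PCR on Fluidigm arrays with ACTB/GAPDH/POLR2A normalization and bidirectional fitting against 0.5% DMSO. HepaRG cells (~100,000/well) were treated in duplicate for 48 h at eight half-log concentrations up to 100 uM in serum-free induction medium.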

[13] = read-out: X-box binding protein 1 (XBP1), XBP1 (gene 7494); assay: LTEA_HepaRG_XBP1: Life Technologies and Expression Analysis (LTEA) Assay for X-box binding protein 1 (XBP1) using HepaRG (AID 2283540); settings: mRNA level, 48 h; actives raise or lower the signal
In short: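 XBP1 transcript by qRT-PCR (housekeeping-normalized: ACTB, GAPDH, POLR2A) after 48 h chemical treatment of HepaRG cells, 8-point half-log series topping at 100 uM, vehicle 0.5% DMSO. Gain and loss of signal fitted relative to DMSO.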

[14] = LTEA_HepaRG_LDH_cytotoxicity: Cytotoxicity Assessment in the Life Technologies and Expression Analysis (LTEA) Assay (AID 2283563; active = hit-call score of the fitted dose curve at least 0.9, where 1 is the maximum)
In short: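 LDH release into culture medium read after 48 h chemical treatment of HepaRG cells. Duplicate wells, eight-point half-log series topping at 100 uM, 0.5% DMSO vehicle and baseline.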

[15] = ATG_XTT_Cytotoxicity: Cytotoxicity Assessment in the Attagene TRANS-FACTORIAL HepG2 Assay (AID 2283584; active = hit-call score of the fitted dose curve at least 0.9, where 1 is the maximum)
In short: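 Viability endpoint from XTT after 24 h chemical exposure of reporter-transfected human HepG2 liver cells; signal loss fitted relative to DMSO negative control.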

[16] = TOX21_p53_BLA_p2_viability: Viability Assessment in the Tox21 HCT-116 p53 Agonism Beta-lactamase Assay, Phase 2 (AID 2283591; active = hit-call score of the fitted dose curve at least 0.9, where 1 is the maximum;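 also: compound exposure lasted 16 h at 37 °C; actives lower the ATP signal meaning cytotoxicity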)
In short: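 Cytotoxicity readout: CellTiter-Glo ATP luminescence, 30 min at room temperature, after the beta-lactamase read. Cells were HCT116 exposed 16 h at 37C to compounds pin-transferred at 217-fold dilution from DMSO stocks.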

[17] = read-out: Tumor necrosis factor receptor 1 (TNFRSF1A), TNFRSF1A (gene 7132); assay: LTEA_HepaRG_TNFRSF1A: Life Technologies and Expression Analysis (LTEA) Assay for Tumor necrosis factor receptor 1 (TNFRSF1A) using HepaRG (AID 2283535); settings: mRNA level, 48 h; actives raise or lower the signal
In short: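 mRNA measured by qRT-PCR (TaqMan, Fluidigm arrays) against ACTB/GAPDH/POLR2A housekeepers after 48 h chemical exposure of HepaRG cells. Top concentration 100 uM, half-log 8-point series, duplicates; vehicle 0.5% DMSO, both fit directions.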

[18] = molecular target: Cellular tumor antigen p53 (Homo sapiens) (UniProt P04637); assay: TOX21_p53_BLA_p2_ratio: Tox21 HCT-116 p53 Agonism Beta-lactamase Assay, Ratio, Phase 2 (AID 2283592; active = hit-call score of the fitted dose curve at least 0.9, where 1 is the maximum)
In short: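 Read-out is the blue/green (460/530 nm, 405 nm excitation) ratio after 2 h CCF4-AM loading, fitted as gain versus DMSO. Compounds, pinned at 217-fold dilution from DMSO stocks, stayed 16 h on HCT-116 beta-lactamase reporter cells seeded 5 h earlier.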

TIMP1, TIMP1 (gene 7076) = assay: LTEA_HepaRG_TIMP1: Life Technologies and Expression Analysis (LTEA) Assay for TIMP1 using HepaRG (AID 2283534); settings: mRNA level, 48 h; actives raise or lower the signal
In short: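 Bidirectional change in TIMP1 transcript versus 0.5% DMSO, measured by TaqMan qRT-PCR with three housekeeping genes for normalization. HepaRG human liver cells dosed 48 h in duplicate, top concentration 100 uM with half-log dilutions.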

[19] = read-out: sulfotransferase 2A1 (SULT2A1), SULT2A1 (gene 6822); assay: LTEA_HepaRG_SULT2A1: Life Technologies and Expression Analysis (LTEA) Assay for sulfotransferase 2A1 (SULT2A1) using HepaRG (AID 2283531); settings: mRNA level, 48 h; actives raise or lower the signal
In short: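 Expression change of SULT2A1, by qRT-PCR with three housekeeping-gene normalization, was scored bidirectionally versus DMSO. Cells: differentiated HepaRG, dosed in duplicate for 48 h across 8 points, highest 100 µM, half-log dilution, 0.5% DMSO.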

Measured: AC50

Sequence of Cellular tumor antigen p53 (Homo sapiens) (P04637 whole entry, looked up): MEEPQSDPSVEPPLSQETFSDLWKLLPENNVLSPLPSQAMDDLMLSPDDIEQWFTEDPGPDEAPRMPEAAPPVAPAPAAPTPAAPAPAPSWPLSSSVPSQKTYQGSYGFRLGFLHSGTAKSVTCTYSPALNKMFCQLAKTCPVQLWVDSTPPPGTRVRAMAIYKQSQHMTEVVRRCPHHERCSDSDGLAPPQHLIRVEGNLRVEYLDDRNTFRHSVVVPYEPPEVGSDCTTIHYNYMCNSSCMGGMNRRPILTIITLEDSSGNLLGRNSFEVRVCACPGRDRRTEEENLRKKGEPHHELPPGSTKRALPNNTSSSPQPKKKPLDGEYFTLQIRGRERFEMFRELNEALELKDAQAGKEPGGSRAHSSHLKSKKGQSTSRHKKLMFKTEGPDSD
Sequence of Nuclear factor erythroid 2-related factor 2 (Homo sapiens) (Q16236 whole entry, looked up): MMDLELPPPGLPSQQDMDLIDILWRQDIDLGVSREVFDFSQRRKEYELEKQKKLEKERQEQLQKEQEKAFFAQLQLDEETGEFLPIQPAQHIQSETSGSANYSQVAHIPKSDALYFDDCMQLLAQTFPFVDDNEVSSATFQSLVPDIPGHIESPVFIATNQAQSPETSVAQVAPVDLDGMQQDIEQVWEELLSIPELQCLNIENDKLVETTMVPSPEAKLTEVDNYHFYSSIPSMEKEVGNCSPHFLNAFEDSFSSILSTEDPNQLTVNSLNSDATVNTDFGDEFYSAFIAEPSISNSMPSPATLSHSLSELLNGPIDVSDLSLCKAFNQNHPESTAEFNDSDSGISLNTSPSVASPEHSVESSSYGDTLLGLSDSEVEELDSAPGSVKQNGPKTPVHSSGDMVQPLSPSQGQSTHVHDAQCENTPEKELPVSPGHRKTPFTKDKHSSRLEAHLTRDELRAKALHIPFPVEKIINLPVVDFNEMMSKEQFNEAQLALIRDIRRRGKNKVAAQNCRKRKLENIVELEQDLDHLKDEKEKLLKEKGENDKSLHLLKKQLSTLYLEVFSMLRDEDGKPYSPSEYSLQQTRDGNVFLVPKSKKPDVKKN
Sequence of Signal transducer and activator of transcription 3 (Homo sapiens) (P40763 whole entry, looked up): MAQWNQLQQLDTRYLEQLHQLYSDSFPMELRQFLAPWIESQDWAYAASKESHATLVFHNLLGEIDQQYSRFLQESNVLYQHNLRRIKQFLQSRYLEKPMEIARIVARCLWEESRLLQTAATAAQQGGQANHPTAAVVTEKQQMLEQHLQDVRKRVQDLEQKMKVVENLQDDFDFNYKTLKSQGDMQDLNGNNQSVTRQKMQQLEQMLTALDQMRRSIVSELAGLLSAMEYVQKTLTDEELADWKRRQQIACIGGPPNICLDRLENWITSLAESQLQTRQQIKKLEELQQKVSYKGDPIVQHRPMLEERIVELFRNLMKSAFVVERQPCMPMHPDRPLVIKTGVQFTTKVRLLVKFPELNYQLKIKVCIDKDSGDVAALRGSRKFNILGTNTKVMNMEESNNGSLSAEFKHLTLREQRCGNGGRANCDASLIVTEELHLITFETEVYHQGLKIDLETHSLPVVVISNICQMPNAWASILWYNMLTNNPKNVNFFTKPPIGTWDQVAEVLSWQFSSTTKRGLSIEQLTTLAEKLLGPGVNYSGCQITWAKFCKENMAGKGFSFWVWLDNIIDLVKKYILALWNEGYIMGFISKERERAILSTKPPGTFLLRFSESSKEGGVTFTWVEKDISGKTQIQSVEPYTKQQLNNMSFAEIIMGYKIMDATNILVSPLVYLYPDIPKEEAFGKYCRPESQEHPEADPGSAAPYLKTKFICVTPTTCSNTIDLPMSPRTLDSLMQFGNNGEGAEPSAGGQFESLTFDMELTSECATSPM

C1=CCCC=CCCC=CCC1
inactive: [1] | [2] | [3] | [4] | [5] | [6] | [7] | [8] | [9] | [10] | [11] | [12] | [13] | [14] | [15] | [16]

CC(C)CC(C)(O)C#CC(C)(O)CC(C)C (stereo unspecified)
inactive: [1] | [2] | [3] | [4] | [5] | [6] | [7] | [8] | [17] | [10] | [11] | [12] | [13] | [14] | [15] | [16] | [18]

O=C(NS(=O)(=O)/C=C/c1ccccc1)c1ccc(F)cc1Cl
inactive: [2] | [3] | [4] | [5] | [6] | [7] | [8] | TIMP1, TIMP1 (gene 7076) | [17] | [10] | [12] | [14] | [15] | [16]
active: [1] 26.4 µM | [11] 17.1 µM | [13] 26.3 µM | [18] 13 µM

C=CC(=C)CCC=C(C)C
inactive: [1] | [2] | [3] | [4] | [5] | [6] | [7] | [8] | TIMP1, TIMP1 (gene 7076) | [17] | [10] | [11] | [12] | [13] | [14] | [15] | [16] | [18]

CC(=O)OC[C@H]1O[C@@](COC(C)=O)(O[C@H]2O[C@H](COC(C)=O)[C@@H](OC(C)=O)[C@H](OC(C)=O)[C@H]2OC(C)=O)[C@@H](OC(C)=O)[C@@H]1OC(C)=O
inactive: [1] | [2] | [3] | [4] | [6] | [19] | [7] | [8] | TIMP1, TIMP1 (gene 7076) | [17] | [9] | [10] | [11] | [12] | [13] | [14] | [15] | [16] | [18]

CCCCC(CC)COC(=O)c1ccc(C(=O)OCC(CC)CCCC)cc1 (stereo unspecified)
inactive: [1] | [2] | [3] | [4] | [6] | [19] | [7] | [8] | TIMP1, TIMP1 (gene 7076) | [17] | [10] | [11] | [12] | [13] | [14] | [16] | [18]

CCNc1ccccc1
inactive: [1] | [2] | [3] | [4] | [5] | [6] | [7] | [8] | [17] | [10] | [11] | [12] | [13] | [14] | [16] | [18]
